Measurements as given in ChEMBL document CHEMBL4513216, “Probing the Open Global Health Chemical Diversity Library for Multistage-Active Starting Points for Next-Generation Antimalarials” (ACS Infect Dis, 2020).
Hit rate of the full screen: of about 69,000 compounds, about 8,600 (12%) showed an effect of 50% or more. Only a selection was taken, and strong results are over-represented in it overall.

Tested on: Plasmodium berghei
Assay: Screen against P. berghei liver stage (PbLuc), transformed with Luciferase, at 10uM
Assay type: functional, HepG2
Details: tested at 10 uM

For O=C(c1ccc[nH]1)N1CCN(Cc2ccncc2)c2ncccc2C1, which INHIBITION is on record?
Its INHIBITION is 23.3%.

How did the INHIBITION turn out when O=C(CCn1cc(Cl)cn1)N1CCC2(CC1)OCCCC2O (stereo unspecified) was run?
Its INHIBITION is 2.79%.

Which INHIBITION does the source give for CCCN1CCC(c2nc3ccc(-c4cccc(F)c4)cn3n2)CC1 here?
The INHIBITION was 47.5%.

COc1ccc(CNC(Cc2ccsc2)c2ccc(C)cn2)cc1OC (stereo unspecified) was tested. Which INHIBITION did it give?
The INHIBITION was 44.3%.

Cn1ccnc1CN1CC[C@@H](NS(C)(=O)=O)[C@@H]1Cc1ccccc1 was tested. Which INHIBITION did it give?
Its INHIBITION is 45.1%.

With Cc1cc(C[C@@H]2COC[C@H]2NCc2ccc(Br)s2)on1 as the compound, how does the INHIBITION read?
The INHIBITION was 31.8%.

Cc1cnc(N2CCCC3(CCCN3CC(=O)N(C)C)C2)nc1 (stereo unspecified) was tested. Which INHIBITION did it give?
Its INHIBITION is 79.2%.

How did the INHIBITION turn out when CN1CC2(CCCN(C(=O)Cc3cccc(O)c3)C2)OC1=O (stereo unspecified) was run?
The INHIBITION was 16.3%.

With CC(C)(C)c1coc([C@@H]2COCCN2Cc2c[nH]cn2)n1 as the compound, how does the INHIBITION read?
Its INHIBITION is 62.8%.

For CC(CNC(=O)c1cn(-c2ccccc2)nn1)Cn1cccn1 (stereo unspecified), which INHIBITION is on record?
Its INHIBITION is 20.2%.

With CN(CCOc1ccc(C#N)cc1)CC1CC1 as the compound, how does the INHIBITION read?
The INHIBITION was -24.7%.

For CCCc1n[nH]c(C2CN(CCS(=O)(=O)CC)CCO2)n1 (stereo unspecified), which INHIBITION is on record?
The INHIBITION was 44.1%.

With Cc1noc(C)c1Cc1nc(C2CC2)no1 as the compound, how does the INHIBITION read?
Its INHIBITION is 14.6%.

For CC(C)(O)CN1CCN(C(=O)c2cccc(CC#N)c2)CC1, which INHIBITION is on record?
The INHIBITION was -9.76%.

CN(C)S(=O)(=O)N1CCCC(c2cccc(Cc3ccccc3)n2)C1 (stereo unspecified) was tested. Which INHIBITION did it give?
The INHIBITION was 84%.

CC(C)(C)c1nc(CN(Cc2cccs2)C2CCS(=O)(=O)C2)cs1 (stereo unspecified) was tested. Which INHIBITION did it give?
Its INHIBITION is 59.4%.

Which INHIBITION does the source give for CCn1nnc2c1C(COCCN(C)C)CN(Cc1ccco1)C2 (stereo unspecified) here?
The INHIBITION was 62.3%.

Which INHIBITION does the source give for CC(C)N(C)[C@@H]1CCN(Cc2nccs2)[C@H]1Cc1ccncc1 here?
The INHIBITION was 24.6%.

Which INHIBITION does the source give for Nc1cc(-c2cncnc2C2CCN(C(=O)c3ccccc3)C2)ccn1 (stereo unspecified) here?
The INHIBITION was 3.48%.

CC(C)c1nc(O)c2nnn(C[C@H]3CCCN(Cc4ccsc4)C3)c2n1 was tested. Which INHIBITION did it give?
The INHIBITION was 32.3%.

Which INHIBITION does the source give for CC(C)n1cc(S(=O)(=O)N2CCCC(N3CCCCC3)C2)cn1 (stereo unspecified) here?
The INHIBITION was 2.4%.

For c1ncn(CC2CCCCN2Cc2cn3ccsc3n2)n1 (stereo unspecified), which INHIBITION is on record?
The INHIBITION was 25.45%.

With Cc1noc(C)c1CNc1cccc(C(=O)N2CCCC(O)C2)c1 (stereo unspecified) as the compound, how does the INHIBITION read?
Its INHIBITION is 20.6%.

For CCOc1ccc(CN2CCc3nc4ccsc4c(=O)n3CC2)cc1, which INHIBITION is on record?
The INHIBITION was 28%.

For CCCN(CC)C(=O)c1cc(Cn2c(C)nc3ccccc32)[nH]n1, which INHIBITION is on record?
The INHIBITION was 75.7%.

c1ccc(N2CCC3(COCCN(c4ncccn4)C3)C2)nc1 (stereo unspecified) was tested. Which INHIBITION did it give?
The INHIBITION was 38.5%.

Which INHIBITION does the source give for Cc1ccc(N2CCCN(C(=O)CC3C=CCC3)CC2)nn1 (stereo unspecified) here?
Its INHIBITION is -0.113%.

How did the INHIBITION turn out when CCS(=O)(=O)N1Cc2nccn2CC(Cn2cncn2)C1 (stereo unspecified) was run?
Its INHIBITION is 20.6%.

With CC(C)NC(=O)Nc1ccc(CS(=O)(=O)C(C)(C)C)cc1 as the compound, how does the INHIBITION read?
The INHIBITION was -8.69%.

Which INHIBITION does the source give for N#Cc1ccc(N2CCC3(CC2)CC(N2CCOCC2)CO3)cc1 (stereo unspecified) here?
Its INHIBITION is 73.2%.

Which INHIBITION does the source give for CCN(CC)C(=O)Cn1c(-c2ccc(Cl)cc2)nc(C)c(CCO)c1=O here?
The INHIBITION was -21.8%.

For COc1cccc(CC(=O)NCc2cnc(C)nc2C2CCCN2C)c1 (stereo unspecified), which INHIBITION is on record?
The INHIBITION was 36.7%.

Cc1nc(CN2CCCC(NCc3cnn(C)c3)C2)no1 (stereo unspecified) was tested. Which INHIBITION did it give?
The INHIBITION was -10.6%.

With Cc1ccsc1C(=O)N(C)Cc1ccncc1 as the compound, how does the INHIBITION read?
The INHIBITION was 3.1%.

For c1cnc(N2CCC3(COCc4cnc(N5CCOCC5)nc43)C2)nc1 (stereo unspecified), which INHIBITION is on record?
The INHIBITION was 68.3%.

With CC(C)NC(=O)C1CCC2(CCN(Cc3cnn(C)c3)CC2)C1 (stereo unspecified) as the compound, how does the INHIBITION read?
Its INHIBITION is -13.7%.

With CN(Cc1noc(C2CC2)n1)C1CCN(Cc2ccc(F)c(F)c2)C1 (stereo unspecified) as the compound, how does the INHIBITION read?
The INHIBITION was -19.945%.

For O=C(CCC(=O)N1CCNC(=O)C1c1cccc(F)c1)NC1CCCC1 (stereo unspecified), which INHIBITION is on record?
Its INHIBITION is 55.5%.

How did the INHIBITION turn out when CCOc1ccccc1NC(=O)CN(C)Cc1ccccc1Cl was run?
The INHIBITION was 32%.

For CC(C)Cc1nc(NC(=O)c2cc(-c3cccnc3)n[nH]2)n[nH]1, which INHIBITION is on record?
Its INHIBITION is 40.1%.

With CCOc1cccc(C(=O)Nc2ccn(CC)n2)c1 as the compound, how does the INHIBITION read?
Its INHIBITION is -35.4%.

With CN(C)Cc1cc(=O)n2c(n1)CN(C(=O)Cc1ccsc1)CCC2 as the compound, how does the INHIBITION read?
The INHIBITION was 33.5%.

With CN(C)C(=O)CO[C@@H]1CC[C@H]2[C@H]1OCCN2c1ncc(F)cn1 as the compound, how does the INHIBITION read?
The INHIBITION was 64.3%.

Which INHIBITION does the source give for CC(C)C(=O)N1CCCc2c(cnn2-c2ccccc2)C1 here?
The INHIBITION was 9.05%.

With CCNC(=O)C1CN(Cc2c(-c3cc(C)on3)nn(C)c2Cl)CCO1 (stereo unspecified) as the compound, how does the INHIBITION read?
Its INHIBITION is 43%.

With CCCn1cc2nc(N3CCCC3)[nH]cc-2c1=O as the compound, how does the INHIBITION read?
The INHIBITION was 44.9%.

COCCC(=O)NCC(O)c1c(F)cccc1F (stereo unspecified) was tested. Which INHIBITION did it give?
Its INHIBITION is -2.92%.

For Cc1ccc(C2CCCN2S(=O)(=O)N(C)Cc2nccn2C)o1 (stereo unspecified), which INHIBITION is on record?
Its INHIBITION is 40.8%.

O=C(COCC1CC1)N1CCSCC1 was tested. Which INHIBITION did it give?
The INHIBITION was 64.9%.

How did the INHIBITION turn out when Cc1ccc(CC(=O)N(CC2CN(C)CCO2)c2nccs2)cn1 (stereo unspecified) was run?
Its INHIBITION is 11.9%.

Which INHIBITION does the source give for CC(C)(C)Nc1c(C2CCCN(C(=O)C3CC3)C2)nc2ccccn12 (stereo unspecified) here?
The INHIBITION was 14.05%.

For Cc1nc(C)n(C2CCCN(C(=O)c3csc(C)n3)C2)n1 (stereo unspecified), which INHIBITION is on record?
Its INHIBITION is 14.4%.

How did the INHIBITION turn out when CN1[C@H](CN2CCCC2)C[C@@H]2CN(C(=O)c3ccsc3)CC[C@@H]21 was run?
The INHIBITION was 28.4%.

How did the INHIBITION turn out when NC(=O)CCN1CCc2onc(-c3ccccc3F)c2C1 was run?
The INHIBITION was -62.1%.

O=C(NCc1nnc2n1C(C(=O)NC1CC1)CC2)c1ccc(Cl)cc1Cl (stereo unspecified) was tested. Which INHIBITION did it give?
Its INHIBITION is 44.9%.

For COc1ccccc1CN1CC(OC)CN(C(=O)CC(C)C)CC1=O (stereo unspecified), which INHIBITION is on record?
The INHIBITION was 4.82%.

For COc1nn(C)c2c1CCCN(C(=O)c1cnccn1)C2, which INHIBITION is on record?
Its INHIBITION is 18.6%.

How did the INHIBITION turn out when CCS(=O)(=O)N1CCc2c(cccc2NCc2nc(C)c(C)o2)C1 was run?
Its INHIBITION is 52.6%.

Which INHIBITION does the source give for CC(C)Nc1nc(N2CCCC2)nc2c1CN(S(C)(=O)=O)CC2 here?
The INHIBITION was -29%.

How did the INHIBITION turn out when Cc1ccc(CC(=O)N2CCCC(n3nc(C)cc3C)C2)cn1 (stereo unspecified) was run?
Its INHIBITION is 5.03%.

How did the INHIBITION turn out when c1sc(C2CCCCC2)nc1CN1CCn2c(nnc2C2CC2)C1 was run?
The INHIBITION was 38.8%.

How did the INHIBITION turn out when CC(O)c1cn(C2CCN(C(=O)C3(C)CCCCC3)CC2)nn1 (stereo unspecified) was run?
The INHIBITION was 10.3%.

Which INHIBITION does the source give for CC(=O)NCC(=O)N1CCOC2(CCCN(c3cccnc3)C2)C1 (stereo unspecified) here?
Its INHIBITION is 6.8%.

Which INHIBITION does the source give for Cc1ccccc1SC1CCN(C(=O)CCCS(N)(=O)=O)CC1 here?
The INHIBITION was 53.7%.

Which INHIBITION does the source give for Cc1cnn(C2CCCN(C(=O)CCc3cscn3)C2)c1 (stereo unspecified) here?
The INHIBITION was 33.7%.

How did the INHIBITION turn out when COc1ccc(CSc2nnc(N)n2C2CC2)cc1F was run?
The INHIBITION was -16.3%.
